Test results: PubChem BioAssay (NCATS)
Records with an inconclusive call do not appear. Where a call stands in place of a potency, no number is given. Values without a mark were called inactive. Calls of active or inactive are those of the source. Calls follow the shape of the dose curve; as a rule, active = well fitted cell-killing curve with a large enough effect; inconclusive = small, poorly fitted or top-dose-only effect, or effect the other way; inactive = no such curve, though single readings can be large or run the other way.

Experiments:
[1] = Viability qHTS for spleen associated tyrosine kinase inhibitor (SYKi) naive MV4-11 cells (AID 1963823); also: nearly all actives have a fitted effect of over 40% in size
Procedure, shortened: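 Cells: MV4-11, SYK inhibitor naive, 500 per well. Treatment: library compounds, 72 hr, 37 C, 5% CO2. Read-out: CellTiter-Glo luminescence after 10 min RT.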

[2] = Viability qHTS for spleen associated tyrosine kinase inhibitor (SYKi) drug resistant MV4-11 cells (AID 1963824); also: nearly all actives have a fitted effect of over 35% in size
Procedure, shortened: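 CellTiter-Glo luminescence, read 10 min after reagent addition, reports viability after a 72 hr compound exposure. Cells are an MV4-11 line made resistant to SYK inhibition, seeded at 500 per well onto compound-containing plates.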
Potency is read from the fitted curve at half-maximal effect.

Structure (SMILES) | Potency [1] | Potency [2] | viability (% of control) [1] | viability, % of control [2]
C=C1C(=O)O[C@H](CCC)[C@H]1C(=O)O | inactive | inactive |  | 
COc1cc(N2CCC(O)CC2)ccc1Nc1nc(Nc2ccccc2S(=O)(=O)C(C)C)c2[nH]cnc2n1 | 1.3 µM (active) | 2.06 µM (active) |  | 
COc1ccc(N(C(=O)Nc2c(C)cccc2C)c2cc(Nc3ccc(N4CCN(C)CC4)cc3)ncn2)c(OC)c1 | 2.31 µM (active) | 3.66 µM (active) |  | 
C/C=C/C1=CC2=C(CO1)C(=O)C(C)(OC(=O)c1c(C)cc(O)cc1OC)C(O)C2 (centres undefined) | 5.7 µM (active) | 5.08 µM (active) |  | 
CC1CCC2(OC1)OC1CC3C4CC=C5CC(O)CC(O[C@@H]6OC[C@@H](O)[C@H](O)[C@H]6O)C5(C)C4CCC3(C)C1(O)C2C (some centres undefined) | inactive | inactive |  | 
N#Cc1cnc2c(Cl)cc(NCc3cn(CCN4CCCCCC4)nn3)cc2c1Nc1ccc(F)c(Cl)c1 | 9.2 µM (active) | 13 µM (active) |  | 
COC(=O)CC1OC(C)C2=C(O)c3c(O)cccc3C(=O)C23OC13 (centres undefined) | 1.14 µM (active) | 0.57 µM (active) |  | 
CC(C)C(=O)O[C@@H]1[C@@H](O)[C@@H](O[C@H]2O[C@H](CO)[C@@H](O)[C@H](O)[C@H]2O)O[C@H](CO)[C@H]1O | inactive | inactive |  | 
CC(=O)Oc1ccc(C2(c3ccc(OC(C)=O)cc3)Oc3ccccc3NC2=O)cc1 | 5.8 µM (active) | 2.99 µM (active) |  | 
O=C(Nc1cccc(C(F)(F)F)c1)c1ccccc1NCc1ccncc1 | 8.2 µM (active) | 9.2 µM (active) |  | 
C=C1CCC2C(C)(C(=O)O)CCCC2(C)C1CC/C(=C\CO)CO (centres undefined) | inactive | inactive |  | 
COC(=O)C1=CO[C@@H](O[C@@H]2O[C@H](CO)[C@@H](O)[C@H](O)[C@H]2O)[C@H]2[C@@H]1[C@H](O)[C@H](O)[C@]2(C)O | inactive | inactive |  | 
Cc1cc(N2CCN(C(=O)Oc3ccc(-c4ccccc4)cn3)CC2)c2ccccc2n1 | 6.51 µM (active) | 5.8 µM (active) |  | 
CC(C)=CCc1cc(O[C@@H]2O[C@H](CO[C@@H]3OC[C@](O)(CO)[C@H]3O)[C@@H](O)[C@H](O)[C@H]2O)ccc1O | inactive | inactive |  | 
CC12CC(c3ccoc3)OC(=O)C1CCC1(C)C2CCC(O)C1(C)O (centres undefined) | inactive | inactive |  | 
CCC(C)C(=O)OC1CC(O)C23C4OCC5(C(O)CC2C1(C)C(O)O4)C3C(=O)CC1(C)C(c2ccoc2)CC2OC215 (centres undefined) | 0.893 µM (active) | 0.563 µM (active) |  | 
O=C(O[C@H]1[C@@H]2C[C@@H]3OC[C@@](O)([C@H]2[C@H](O[C@@H]2O[C@H](CO)[C@@H](O)[C@H](O)[C@H]2O)O3)[C@@H]1O)c1ccccc1 | inactive | inactive |  | 
O=C(O)c1cccc(C(=O)CCC2OC(n3cnc4c(=O)[nH]cnc43)C(O)C2O)c1 (centres undefined) | inactive | inactive |  | 
NC(=O)NCCCC(NC(=O)Cc1ccccc1)C(=O)O (centres undefined) | inactive | inactive |  | 

Structure (SMILES) | Potency [1] | Potency [2] | viability (% of control) [1] | viability, % of control [2]
CC(=O)O[C@@H]1[C@H](O[C@@H]2OC[C@](O)(CO)[C@H]2O)[C@@H](O[C@@H]2O[C@@H](C)[C@H](O)[C@@H](O[C@@H]3O[C@H](CO)[C@@H](O)[C@H](O)[C@H]3O)[C@H]2O)[C@H](OC(=O)[C@]23CCC(C)(C)C[C@H]2C2=CCC4[C@@]5(C)C[C@H](O)[C@H](O[C@@H]6O[C@H](C(=O)O)[C@@H](O)[C@H](O)[C@H]6O)[C@@](C)(C(=O)O)C5CC[C@@]4(C)[C@]2(C)CC3)O[C@@H]1C (some centres undefined) |  |  | 95.7% [at 9.25 µM] | 95.1% [at 9.25 µM]
C=C1CC2OC(=O)C(=C)C2C(OC(=O)/C(C)=C\C)CC2(C)OC1=CC2=O (centres undefined) | 0.453 µM (active) | 0.453 µM (active) |  | 
CC1(C)CCCC2(C)C=C(C(=O)O)C(O)CC12 (centres undefined) | inactive | inactive |  | 
C/C=C1\[C@H](O[C@@H]2O[C@H](CO)[C@@H](O)[C@H](O)[C@H]2O)OC=C(C(=O)OCCc2ccc(O)cc2)[C@H]1CC(=O)OCCc1ccc(O)cc1 | inactive | inactive |  | 
COc1cc(COC2OC(CO)C(O)C(O)C2O)cc(OC)c1O (centres undefined) | inactive | inactive |  | 
COc1c(C)cnc(Cn2cc(C#CCC(C)(C)O)c3c(Cl)nc(N)nc32)c1C | 0.0116 µM (active) | 0.0206 µM (active) |  | 
CC(C)OC(=O)c1cc(C(=O)OC(C)C)cc([N+](=O)[O-])c1 | 27.9 µM (active) | inactive |  | 
C[C@@H]1O[C@@H](O[C@H]2[C@@H]3C=CO[C@@H](O[C@@H]4O[C@H](CO)[C@@H](O)[C@H](O)[C@H]4O)[C@@H]3[C@@]3(CO)O[C@@H]23)[C@H](O)[C@H](OC(=O)/C=C/c2ccc(O)cc2)[C@H]1OC(=O)/C=C/c1ccc(O)cc1 | inactive | inactive |  | 
COC1CC(OC2CCC3(C)C(=CCC4C3C(OC(C)=O)C(OC(=O)/C=C/c3ccccc3)C3(C)C(C(C)O)CCC43O)C2)OC(C)C1OC1CC(OC)C(OC2OC(C)C(OC3OC(CO)C(O)C(O)C3O)C(OC)C2O)C(C)O1 (centres undefined) |  |  | 69.8% [at 9.25 µM] | 71.5% [at 9.25 µM]
CC[C@@H](Nc1c(Nc2cccc(C(=O)N(C)C)c2O)c(=O)c1=O)c1ccc(C)o1 | inactive | inactive |  | 
CC1=CCC(C(C)(C)O[C@@H]2O[C@H](CO[C@@H]3O[C@@H](C)[C@H](O)[C@@H](O)[C@H]3O)[C@@H](O)[C@H](O)[C@H]2O)CC1 (some centres undefined) | inactive | inactive |  | 
C=C(C(=O)O)[C@H]1C[C@]2(C)C(=O)CC[C@]23O[C@H]1C[C@@H]3C | inactive | inactive |  | 
CNc1nc(Cc2ccccc2)nc2c1CCNC[C@@H]2C | inactive | 11.6 µM (active) |  | 
C/C=C/c1ccc(O[C@@H]2O[C@H](CO)[C@@H](O)[C@H](O)[C@H]2O)c(OC)c1 | inactive | inactive |  | 
COC(=O)C1=CO[C@@H](O[C@@H]2O[C@H](CO)[C@@H](O)[C@H](O)[C@H]2O)[C@@H]2[C@@H](C)[C@@H](OC(=O)/C=C/c3ccccc3)[C@@H](O)[C@H]12 | inactive | inactive |  | 
C/C(=C\CCC(C)C1=CCC2(C)OC3=C(CC12)C(=O)C(O)CC3)CO (centres undefined) | inactive | inactive |  | 
CC1=C2C=C(CO)C(CO)CCC2(C)CCC1=O (centres undefined) | inactive | inactive |  | 
CS(=O)(=O)NCC1CCC(Nc2nc3c(s2)CCSc2ccccc2-3)CC1 (centres undefined) | 2.31 µM (active) | 4.61 µM (active) |  | 
